Results filed as inconclusive are left out. Entries that show only a call come without a potency. The source made the active and inactive calls. Calls come from the whole dose curve; as a rule, active = well fitted cell-killing curve with a large enough effect; inconclusive = small, poorly fitted or top-dose-only effect, or effect the other way; inactive = no such curve, though single readings can be large or run the other way.
Potency is the fitted concentration of half-maximal effect.

The first test is described as follows: Quantitative High-Throughput drug screen in 47 multiple myeloma cell lines against the NCATS MIPE library collection: MM1S_ATCC cell viability assay (AID 1918980). Note: nearly all actives have a fitted effect of over 45% in size. The note with it: MM1S myeloma viability, CellTiter-Glo ATP luminescence, 48 h; series mostly up to 45.8 µM. The gist of the method: (§1)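 Myeloma cells (500/well) treated with MIPE 4.0 compounds for 48 h at 37 °C, 5% CO2. Viability read as ATP via CellTiter-Glo luminescence after 5 min at RT; DMSO-only wells = 100%, media-only = 0% viability.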
Turning to `CCCN[C@H]1CCc2nc(N)sc2C1`, the Potency is 0.833 µM (active).

As to `CCN(CC)CCn1c(=O)c(Cc2ccc(OC)cc2)nc2ccccc21`, the Potency entry was “inactive”. Same read-out and setting: to `CC(C)NCC(O)c1ccc(NS(C)(=O)=O)cc1` (stereo not given) belongs 7.43 µM (active); to `CCCCCCNC(=O)n1cc(F)c(=O)[nH]c1=O`, 20.9 µM (active). As to `O=C(O)C1CCCN(CCC=C(c2ccccc2)c2ccccc2)C1` (stereo not given), the Potency is 9.35 µM (active). Take `CN(Cc1cc(Br)cc(Br)c1N)C1CCCCC1`: the Potency result was “inactive”. As to `COC(=O)Nc1nc2ccc(C(=O)c3ccccc3)cc2[nH]1`, the Potency is 3.72 µM (active). The same measure, in the same setting: as for `CC(=O)[C@H]1CC[C@H]2[C@@H]3CC=C4C[C@@H](O)CC[C@]4(C)[C@H]3CC[C@]12C`, the entry is “inactive”; as for `CC(C(=O)O)c1ccc2c(c1)CC(=O)c1ccccc1S2` (stereo not given), 2.96 µM (active).

`CCN(C)C(=O)Oc1cccc([C@H](C)N(C)C)c1`: the Potency result was “inactive”. Regarding `CC[C@H](NC(C)C)[C@H](O)c1ccc(O)c2[nH]c(=O)ccc12`, the Potency was 0.235 µM (active). On to `C[C@@H]1CN(c2c(F)c(N)c3c(=O)c(C(=O)O)cn(C4CC4)c3c2F)C[C@H](C)N1`, for which the Potency entry is “inactive”. In the case of `CC(C)C1CCC(C(=O)N[C@H](Cc2ccccc2)C(=O)O)CC1` (stereo not given in full), the Potency is 16.6 µM (active). `CC1=NN(c2ccccc2)C(=O)C1`: the Potency entry was “inactive”.

Turning to `O=NN(CCCl)C(=O)NC1CCCCC1`, the Potency entry was “inactive”. Regarding `O=P(O)(O)C(O)(Cc1cccnc1)P(=O)(O)O`, the Potency entry is “inactive”. Take `CC1=CC(=O)c2ccccc2C1=O`: the Potency was 18.7 µM (active). Take `Cc1nnc(C(=O)NC(C)(C)c2nc(C(=O)NCc3ccc(F)cc3)c(O)c(=O)n2C)o1`: the Potency entry is “inactive”. Turning to `N[C@@H](C(=O)N[C@@H]1C(=O)N2C(C(=O)O)=C(Cl)CS[C@H]12)c1ccccc1`, the Potency entry was “inactive”.

Take `CN1CCCC(n2nc(Cc3ccc(Cl)cc3)c3ccccc3c2=O)CC1` (stereo not given): the Potency is 0.662 µM (active). `COc1ncnc(NS(=O)(=O)c2ccc(N)cc2)c1OC`: the Potency was 23.5 µM (active). On to `CC(C)Cn1cnc2c(N)nc3ccccc3c21`, for which the Potency was 4.69 µM (active).

A short description of the next test: Quantitative High-Throughput drug screen in 47 multiple myeloma cell lines against the NCATS MIPE library collection: MM1R_ATCC cell viability assay (AID 1918981). Note: nearly all actives have a fitted effect of over 35% in size. The note with it: MM1R multiple myeloma cells, CellTiter-Glo viability, 48 h; series mostly up to 45.8 µM. An outline of the steps:
as §1
A general note: ATP-based viability assays read luminescence as a measure of living cells.
On to `CCN(CC)CCn1c(=O)c(Cc2ccc(OC)cc2)nc2ccccc21`, for which the Potency result was “inactive”. `CNS(=O)(=O)Cc1ccc2[nH]cc(CCN(C)C)c2c1`: the Potency entry is “inactive”. `CCCOc1ccc(C(=O)OCCN(CC)CC)cc1N`: the Potency result is “inactive”.

With `CC(C)NCC(O)c1ccc(NS(C)(=O)=O)cc1` (stereo not given), the Potency entry is “inactive”. As to `C[C@@H]1C[C@H]2[C@@H]3CCC4=CC(=O)C=C[C@]4(C)[C@@]3(Cl)[C@@H](O)C[C@]2(C)[C@@]1(OC(=O)c1ccco1)C(=O)CCl`, the Potency is 16.6 µM (active).

For `O=C(NCC1CN(c2ccc(N3CCOCC3=O)cc2)C(=O)O1)c1ccc(Cl)s1` (stereo not given), the Potency result was “inactive”. With `CCCCCCNC(=O)n1cc(F)c(=O)[nH]c1=O`, the Potency was 4.18 µM (active). On to `Nc1ccc(S(=O)(=O)Nc2ccccn2)cc1`, for which the Potency entry is “inactive”. Turning to `O=C(O)C1CCCN(CCC=C(c2ccccc2)c2ccccc2)C1` (stereo not given), the Potency entry is “inactive”. Same read-out and setting: to `CCOC(=O)c1ccc(OC(=O)CCCCCN=C(N)N)cc1` belongs “inactive”; to `COC(=O)Nc1nc2ccc(C(=O)c3ccccc3)cc2[nH]1`, 1.66 µM (active). Consider `NC(=O)c1cccc(N)c1`, for which the Potency result was “inactive”.

`CC[C@H](NC(C)C)[C@H](O)c1ccc(O)c2[nH]c(=O)ccc12`: the Potency is 0.59 µM (active). On the same count and under the same terms, to `CC(C)C1CCC(C(=O)N[C@H](Cc2ccccc2)C(=O)O)CC1` (stereo not given in full) belongs “inactive”. Regarding `CC1=NN(c2ccccc2)C(=O)C1`, the Potency result was “inactive”.

Take `O=NN(CCCl)C(=O)NC1CCCCC1`: the Potency result is “inactive”. On to `CO[C@@H]1[C@@H](OC(N)=O)[C@@H](O)[C@H](Oc2ccc3c(O)c(NC(=O)c4ccc(O)c(CC=C(C)C)c4)c(=O)oc3c2C)OC1(C)C`, for which the Potency is 8.33 µM (active). Still for that read-out and setting: to `CC1=CC(=O)c2ccccc2C1=O` belongs 9.35 µM (active).

Regarding `Cc1nnc(C(=O)NC(C)(C)c2nc(C(=O)NCc3ccc(F)cc3)c(O)c(=O)n2C)o1`, the Potency entry was “inactive”. With `Nc1nc(N)nc(-c2cc(Cl)ccc2Cl)n1`, the Potency result is “inactive”. As to `CC1=C(C(=O)O)N2C(=O)[C@@H](NC(=O)C(N)c3ccccc3)[C@H]2SC1` (stereo not given in full), the Potency entry was “inactive”. For the compound `CN1CCCC(n2nc(Cc3ccc(Cl)cc3)c3ccccc3c2=O)CC1` (stereo not given), the Potency is 2.35 µM (active).

For `COc1ncnc(NS(=O)(=O)c2ccc(N)cc2)c1OC`, the Potency entry was “inactive”.

Values taken from PubChem BioAssay (NCATS).
